According to the supplement of paper PMC10849652:
The full data set covers some 8,800 targets. This sample favours those with a hit. About 0.5% of all pairs of compound and target were hits. Values without a mark were called inactive.

What follows are targets tested with Cc1cccc(CC(=O)N2CCc3c2ccc(-c2cn(C)c4ncnc(N)c24)c3F)n1 (assay: log2 fold change, soluble protein after heating vs DMSO (PISA); higher = thermal stabilisation; K562 lysate, 10 uM; active = over 0.2 and 3.5 SD of the protein, either way, in both replicates (recomputed)).
Outline: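 Pellets of K562 cells were dounce-homogenised in PBS pH 7.4 with 1 mM MgCl2, and the crude extract was held at 1 mg/mL protein for a 30 min treatment with 10 μM compound. Aliquots were heated for 3 min over 48°C-58°C and pooled before NP-40 was added to 0.5% at 4°C. The supernatant from 21,000xg for 90 min was quantified by TMTpro 16plex LC-MS/MS with channel sums equalised. Values are reported from duplicates as log-two fold change in thermal stability relative to solvent controls.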

UniProt Q9Y6C9, sequence (Q9Y6C9 whole entry, looked up): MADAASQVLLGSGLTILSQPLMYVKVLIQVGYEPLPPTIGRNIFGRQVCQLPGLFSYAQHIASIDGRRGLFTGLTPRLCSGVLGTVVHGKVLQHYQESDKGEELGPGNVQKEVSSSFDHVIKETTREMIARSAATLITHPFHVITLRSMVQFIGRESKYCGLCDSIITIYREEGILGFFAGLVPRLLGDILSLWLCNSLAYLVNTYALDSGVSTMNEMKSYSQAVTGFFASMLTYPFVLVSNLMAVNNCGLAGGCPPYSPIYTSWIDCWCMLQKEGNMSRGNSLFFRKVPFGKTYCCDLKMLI
UniProt Q8NC60, sequence (Q8NC60 whole entry, looked up): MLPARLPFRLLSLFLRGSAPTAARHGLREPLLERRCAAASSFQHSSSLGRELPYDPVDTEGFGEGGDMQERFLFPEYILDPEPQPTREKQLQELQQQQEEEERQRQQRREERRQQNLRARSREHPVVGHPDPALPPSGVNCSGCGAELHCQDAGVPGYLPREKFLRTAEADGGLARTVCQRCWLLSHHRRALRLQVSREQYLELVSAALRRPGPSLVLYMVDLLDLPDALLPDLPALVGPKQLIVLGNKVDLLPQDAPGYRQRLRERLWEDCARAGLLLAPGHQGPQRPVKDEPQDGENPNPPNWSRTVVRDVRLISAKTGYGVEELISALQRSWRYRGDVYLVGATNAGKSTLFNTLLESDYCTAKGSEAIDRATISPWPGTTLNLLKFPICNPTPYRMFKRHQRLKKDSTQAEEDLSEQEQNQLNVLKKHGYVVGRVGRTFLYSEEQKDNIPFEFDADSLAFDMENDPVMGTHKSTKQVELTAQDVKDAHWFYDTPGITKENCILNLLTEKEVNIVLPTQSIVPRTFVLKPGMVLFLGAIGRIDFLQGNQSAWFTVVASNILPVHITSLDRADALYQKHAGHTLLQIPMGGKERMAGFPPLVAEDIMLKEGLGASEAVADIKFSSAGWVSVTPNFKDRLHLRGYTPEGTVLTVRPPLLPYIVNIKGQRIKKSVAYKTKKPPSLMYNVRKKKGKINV
UniProt Q8IXH7, sequence (Q8IXH7 whole entry, looked up): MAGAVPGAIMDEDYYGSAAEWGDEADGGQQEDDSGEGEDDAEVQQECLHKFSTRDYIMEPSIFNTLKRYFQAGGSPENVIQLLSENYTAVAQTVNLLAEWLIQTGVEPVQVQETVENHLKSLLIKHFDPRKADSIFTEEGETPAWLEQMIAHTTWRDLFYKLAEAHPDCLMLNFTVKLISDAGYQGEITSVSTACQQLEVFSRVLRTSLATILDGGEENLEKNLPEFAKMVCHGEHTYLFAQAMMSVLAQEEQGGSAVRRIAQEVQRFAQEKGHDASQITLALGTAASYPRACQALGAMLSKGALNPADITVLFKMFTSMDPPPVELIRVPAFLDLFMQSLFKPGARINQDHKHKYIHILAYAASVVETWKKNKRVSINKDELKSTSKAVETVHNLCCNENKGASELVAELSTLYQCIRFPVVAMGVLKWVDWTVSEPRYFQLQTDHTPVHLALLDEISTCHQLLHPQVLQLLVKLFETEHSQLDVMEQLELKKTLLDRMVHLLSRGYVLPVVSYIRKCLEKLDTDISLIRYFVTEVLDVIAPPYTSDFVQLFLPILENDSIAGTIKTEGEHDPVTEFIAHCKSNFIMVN
UniProt P03886, sequence (P03886 whole entry, looked up): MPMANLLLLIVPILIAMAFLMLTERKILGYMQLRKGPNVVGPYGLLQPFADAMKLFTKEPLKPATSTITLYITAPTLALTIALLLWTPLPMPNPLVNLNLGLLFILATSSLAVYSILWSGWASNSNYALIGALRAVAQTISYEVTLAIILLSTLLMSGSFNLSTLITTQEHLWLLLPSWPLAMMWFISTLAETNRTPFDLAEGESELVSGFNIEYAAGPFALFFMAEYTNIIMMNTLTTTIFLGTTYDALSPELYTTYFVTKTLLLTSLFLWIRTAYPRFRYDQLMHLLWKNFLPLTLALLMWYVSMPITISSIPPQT
UniProt O76041, sequence (O76041 whole entry, looked up): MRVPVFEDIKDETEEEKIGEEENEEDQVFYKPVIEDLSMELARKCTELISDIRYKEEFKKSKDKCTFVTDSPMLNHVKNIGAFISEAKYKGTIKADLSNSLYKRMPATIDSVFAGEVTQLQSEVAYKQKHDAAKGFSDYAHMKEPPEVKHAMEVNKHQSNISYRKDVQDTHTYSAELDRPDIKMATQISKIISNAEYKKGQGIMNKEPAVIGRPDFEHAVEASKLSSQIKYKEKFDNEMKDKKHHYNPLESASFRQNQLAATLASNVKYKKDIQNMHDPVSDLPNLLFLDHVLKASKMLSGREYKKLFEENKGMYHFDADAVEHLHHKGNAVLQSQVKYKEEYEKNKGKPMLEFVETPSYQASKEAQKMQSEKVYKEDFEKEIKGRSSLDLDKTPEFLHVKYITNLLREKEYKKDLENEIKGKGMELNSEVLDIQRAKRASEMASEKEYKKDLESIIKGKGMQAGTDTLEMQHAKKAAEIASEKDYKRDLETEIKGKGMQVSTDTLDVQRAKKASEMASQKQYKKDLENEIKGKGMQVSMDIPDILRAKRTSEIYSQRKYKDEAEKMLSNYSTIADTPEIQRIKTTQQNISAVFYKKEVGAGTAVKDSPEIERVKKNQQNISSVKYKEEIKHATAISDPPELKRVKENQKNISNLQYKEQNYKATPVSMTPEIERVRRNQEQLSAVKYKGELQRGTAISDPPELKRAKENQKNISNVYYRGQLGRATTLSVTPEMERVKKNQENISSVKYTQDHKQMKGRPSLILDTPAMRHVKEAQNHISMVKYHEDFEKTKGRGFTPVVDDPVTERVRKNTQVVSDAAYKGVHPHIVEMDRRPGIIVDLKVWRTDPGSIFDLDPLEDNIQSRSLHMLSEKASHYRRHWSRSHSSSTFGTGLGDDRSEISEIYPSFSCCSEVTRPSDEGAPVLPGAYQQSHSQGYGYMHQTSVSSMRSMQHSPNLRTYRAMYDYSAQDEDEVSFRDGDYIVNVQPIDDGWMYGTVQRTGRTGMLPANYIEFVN
UniProt O00483, sequence (O00483 whole entry, looked up): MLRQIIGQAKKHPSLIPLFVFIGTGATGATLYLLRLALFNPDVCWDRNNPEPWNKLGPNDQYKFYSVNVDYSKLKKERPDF
UniProt Q9NX02, sequence (Q9NX02 whole entry, looked up): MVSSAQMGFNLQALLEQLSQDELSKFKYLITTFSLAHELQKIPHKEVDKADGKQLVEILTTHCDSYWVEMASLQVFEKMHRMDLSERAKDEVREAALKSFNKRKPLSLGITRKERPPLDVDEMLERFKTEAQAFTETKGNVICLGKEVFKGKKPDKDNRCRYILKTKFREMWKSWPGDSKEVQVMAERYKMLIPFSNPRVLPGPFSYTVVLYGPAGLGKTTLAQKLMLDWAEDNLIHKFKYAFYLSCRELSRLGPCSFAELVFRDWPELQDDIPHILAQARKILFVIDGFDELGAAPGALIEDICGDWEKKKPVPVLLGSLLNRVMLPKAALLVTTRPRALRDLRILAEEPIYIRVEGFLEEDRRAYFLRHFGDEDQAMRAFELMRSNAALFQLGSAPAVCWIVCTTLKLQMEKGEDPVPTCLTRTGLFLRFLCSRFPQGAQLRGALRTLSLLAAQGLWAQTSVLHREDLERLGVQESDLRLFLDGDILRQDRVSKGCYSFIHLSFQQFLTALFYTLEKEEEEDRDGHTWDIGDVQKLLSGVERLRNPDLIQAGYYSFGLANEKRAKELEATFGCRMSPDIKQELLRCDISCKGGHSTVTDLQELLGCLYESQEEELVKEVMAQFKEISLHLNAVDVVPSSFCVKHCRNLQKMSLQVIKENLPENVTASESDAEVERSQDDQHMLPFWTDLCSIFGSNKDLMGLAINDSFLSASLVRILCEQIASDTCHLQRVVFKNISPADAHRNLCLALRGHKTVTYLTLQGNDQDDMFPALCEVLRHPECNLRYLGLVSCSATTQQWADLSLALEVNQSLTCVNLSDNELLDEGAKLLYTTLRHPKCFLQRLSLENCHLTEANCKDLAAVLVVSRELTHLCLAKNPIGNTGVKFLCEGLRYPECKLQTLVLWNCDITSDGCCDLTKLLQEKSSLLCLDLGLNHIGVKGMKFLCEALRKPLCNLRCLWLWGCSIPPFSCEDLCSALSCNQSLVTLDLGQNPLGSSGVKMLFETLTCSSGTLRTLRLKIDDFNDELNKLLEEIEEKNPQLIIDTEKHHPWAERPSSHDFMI
UniProt Q9BSD7, sequence (Q9BSD7 whole entry, looked up): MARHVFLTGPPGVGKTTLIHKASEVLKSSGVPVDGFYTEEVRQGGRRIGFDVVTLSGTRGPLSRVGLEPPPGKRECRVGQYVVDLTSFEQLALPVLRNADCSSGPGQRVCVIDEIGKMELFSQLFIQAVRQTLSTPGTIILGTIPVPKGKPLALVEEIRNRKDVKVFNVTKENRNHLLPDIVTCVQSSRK
UniProt Q96NT1, sequence (Q96NT1 whole entry, looked up): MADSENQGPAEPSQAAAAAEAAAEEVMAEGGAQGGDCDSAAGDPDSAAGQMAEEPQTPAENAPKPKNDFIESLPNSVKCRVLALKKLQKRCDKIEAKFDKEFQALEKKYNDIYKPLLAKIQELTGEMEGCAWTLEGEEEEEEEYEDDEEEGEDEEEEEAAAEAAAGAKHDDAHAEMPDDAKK
UniProt Q8TDX7, sequence (Q8TDX7 whole entry, looked up): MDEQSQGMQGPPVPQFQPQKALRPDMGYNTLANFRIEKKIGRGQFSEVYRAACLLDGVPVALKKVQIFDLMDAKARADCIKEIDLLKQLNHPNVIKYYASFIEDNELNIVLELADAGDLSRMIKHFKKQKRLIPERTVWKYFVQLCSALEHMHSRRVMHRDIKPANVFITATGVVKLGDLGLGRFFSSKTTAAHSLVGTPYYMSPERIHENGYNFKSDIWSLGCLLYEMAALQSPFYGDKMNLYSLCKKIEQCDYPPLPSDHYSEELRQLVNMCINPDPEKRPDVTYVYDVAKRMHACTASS
UniProt Q9BPZ3, sequence (Q9BPZ3 whole entry, looked up): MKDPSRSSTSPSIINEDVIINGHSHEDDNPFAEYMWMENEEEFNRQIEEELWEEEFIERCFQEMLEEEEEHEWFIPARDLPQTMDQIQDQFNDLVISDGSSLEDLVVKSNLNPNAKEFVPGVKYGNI

| Target | log2 fold change |
| --- | --- |
| NTPCR (UniProt Q9BSD7) | -0.052 |
| MTHFD1L (UniProt B7ZM99) | 0.018 |
| NOA1 (UniProt Q8NC60) | 0.167 |
| NT5DC2 isoform 2 (UniProt Q9H857) | -0.027 |
| OTUD7B (UniProt Q6GQQ9) | 0.003 |
| NADK2 (UniProt Q4G0N4) | 0.017 |
| NTMT1 (UniProt Q9BV86) | -0.045 |
| OSGEP (UniProt Q9NPF4) | 0.033 |
| NDUFA4 (UniProt O00483) | -0.026 |
| NUB1 (UniProt Q9Y5A7) | -0.002 |
| NFATC2 (UniProt Q13469) | 0.117 |
| ORC2 (UniProt Q13416) | 0.011 |
| NELFCD (UniProt Q8IXH7) | -0.029 |
| NMRAL1 (UniProt Q9HBL8) | 0.011 |
| PAIP2 (UniProt Q9BPZ3) | 0.02 |
| NCAPD2 (UniProt Q15021) | 0.029 |
| NEDD8 (UniProt Q15843) | -0.107 |
| NFIC (UniProt P08651) | 0.003 |

| Target | log2 fold change |
| --- | --- |
| NELFA (UniProt Q9H3P2) | -0.003 |
| NLRP2 (UniProt Q9NX02) | -0.018 |
| OSBPL6 isoform 5 (UniProt Q9BZF3) | 0.004 |
| MTCH2 (UniProt Q9Y6C9) | 0.022 |
| NAA38 isoform 2 (UniProt Q9BRA0) | 0.244 (active) |
| NAP1L5 (UniProt Q96NT1) | -0.174 |
| MT-ND1 (UniProt P03886) | 0.007 |
| NFATC2IP (UniProt Q8NCF5) | -0.018 |
| MYCBP (UniProt Q99417) | 0.182 |
| NIT2 (UniProt Q9NQR4) | -0.06 |
| NEBL (UniProt O76041) | -0.076 |
| NFKBIB (UniProt Q15653) | 0.127 |
| NEK7 (UniProt Q8TDX7) | 0.15 |
| NCOR1 (UniProt O75376) | 0.006 |
| ORC3 isoform 2 (UniProt Q9UBD5) | 0.001 |
| NCK1 (UniProt P16333) | -0.024 |
| NFATC1 (UniProt O95644) | 0.179 |
